Data as given in the supplement of paper PMC11417369.
± gives the standard deviation of the averaged measurements. Over roughly 25,000 sequences, “ln(normalized median fluorescence intensity)” has its median near 8.9; the highest 2% begin near 10. Shown is part of a subset that was picked to be rich in the highest values.

system: PfAP2-LT AP2 domain (GST-tagged); assay: gcPBM binding intensity (ln(normalized median fluorescence intensity)); higher = stronger DNA binding
Outline: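 GST-tagged P. falciparum DNA-binding domains, expressed in E. coli (about 25 μg on average), were applied for 1 h to an Agilent 4 × 180k array of primer-extended double-stranded 36-bp intergenic genomic probes plus negative controls. The binding buffer was 1× PBS with 1% milk, 0.2 mg/ml BSA, 0.5% salmon testes DNA and 0.03% Triton X-100. Bound protein was detected with Alexa488 anti-GST antibody and scanned at 488 nm. Binding intensity is the highest Masliner-normalised natural-log median intensity across replicate spots of either probe orientation.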

Sequence | gcPBM binding intensity (ln)
TTGGCATACAGACACACACACACACCCCCACATATA [CACACA_site590] | 10.09 ± 0.085
TTTATTAATAATTATACACACATATAAAATGAATAA [CACACA_site1359] | 8.58 ± 0.51
ATATAAATAACGTGTACACACATATGTATTTATATA [CACACA_site6520] | 9.12 ± 0.31
AAAAAATGCGACATGTGTACACATATATATATATAT [XGTACX_site1679] | 9.81 ± 0.3
AAAACAAATAGACACGCACACAAAAAAAAAAAAAAA [CACACA_site801] | 9.38 ± 0.6
AGGAACATTTACGCCCCACACACCTACCAACAAAAA [CACACA_site3827] | 9.59 ± 0.23
AGGATACACGGACACACACACATATATATATATATA [CACACA_site4654] | 10.43 ± 0.078
TTTATTTATTAATACACACACACACCCCCACAAAAT [CACACA_site240] | 10.1 ± 0.22
AAATTGAATTAGTTAACACACAACTTTTATTTCATA [CACACA_site2840] | 8.74 ± 0.4
AACCATTGGGAAAGGGTGCACATATATATATATATA | 10.09 ± 0.099
CCATAAAAAGGATACACACACACACCCACATATATA [CACACA_site903] | 10.1 ± 0.32
ATATATTAATATGTGTGTACTTAACCATTCATATGT [XGTACX_site7395] | 9.1 ± 0.4
TATATACATAGACACCCACACACAAAAAAAAAAAAA [CACACA_site8186] | 9.43 ± 0.42
AACAAAAATGAAAAAACACACATAACATATATAAAT [CACACA_site740] | 9.27 ± 0.41
AATTATTTATTGAGAGTGCAACAAATTATTTCAAAT [GTGCAC_site9461] | 8.44 ± 0.49
AAACAAAATGGTAACACACACATATATATATATATA [CACACA_site1939] | 10.09 ± 0.021
TAAAAAAAAACATATACACACAAAAACGTACACATA [CACACA_site1354] | 9.31 ± 0.3
AAAAAAAAAAAAAACACACACATACACCCAAAAATG [CACACA_site4223] | 9.66 ± 0.24
TACCATATTTCTTCAAGTACGCATTATGTTAAAAAG [XGTACX_site345] | 8.51 ± 0.38
CACCCACTAATAAACACACACATATATATATATATA [CACACA_site389] | 10.3 ± 0.18
GAATAAATTGTATTGTGTACATATAAAAGCATCTAA [XGTACX_site8271] | 8.8 ± 0.4
AATGTAGGTTTATTTACACACAAATATAGATATATA [CACACA_site6825] | 8.96 ± 0.4
TCATTCATATGTTACACACACACACCCACATAAAAA [CACACA_site3245] | 9.8 ± 0.23

Sequence | gcPBM binding intensity (ln)
TATATATACATATACACACACACACCCATATATATA [CACACA_site2246] | 10 ± 0.11
ACATCAAGCGGACACACACACACACCGACAGACACA [CACACA_site4361] | 10.2 ± 0.33
TATTTATTAAAACACACACACACACCGACAAAATAA [CACACA_site4293] | 9.97 ± 0.25
TGTTTGAATATAATCACACATTTATATAAAAAGTTA [CACACA_site5237] | 8.39 ± 0.32
AAAAAAAAAAAAAAAACATGCAGTTAGTGGTTTTTT [TGCATGCA_site243] | 8.82 ± 0.4
ATATAAATAAATACAACACACATGTCATATCTAAAT [CACACA_site7533] | 9.12 ± 0.39
TTTTGAAGAAAATTCTTTTTTTTTTTTTTTTGTAAA [CACACA_negctrl_site102] | 7.76 ± 0.65
AAACAAAATGGTAACACACACATATATAAATATGTA [CACACA_site6994] | 9.38 ± 0.47
AAATATATTATATCATATATTAAAGCATATATTAAA [CACACA_negctrl_site1624] | 8.43 ± 0.42
TATAAATAAAGACACACACACATATAAATAAATATA [CACACA_site7155] | 9.68 ± 0.26
AAAAAAAATATGAAAACACACATATATAAATAAATA [CACACA_site113] | 8.88 ± 0.46
TTTATTTATTAATACACACACACACCCAGACAAAAT [CACACA_site4292] | 10 ± 0.099
ATGTAGACTGAAACCACACACACATATATATATATA [CACACA_site606] | 10.2 ± 0.2
TATAATAATCCACAAGCACACACACCCACATATATA [CACACA_site8343] | 9.91 ± 0.32
TTAATATGAAAACTCTGTACCCAACCTTCTTATGGA [XGTACX_site2126] | 8.62 ± 0.28
AACATATACACGAACACACACACATATATATATATA [CACACA_site502] | 10.3 ± 0.26
TATATATAATATTTTTCACACACCATTTCCTTAAAC [CACACA_site1341] | 9.04 ± 0.29
AAAAAAAAAAAAAAAACACACATATATGTATATATA [CACACA_site3276] | 8.92 ± 0.35
AAAAAAAAAAAAAACACACACACACGCATACACATA [CACACA_site7364] | 10.2
GTTATTGAAAAAATAGTGCAATATAACAAAGTAAAA | 8.85 ± 0.48
TATGCTACATTATATGTACACACATATACATATATA [CACACA_site8199] | 9.11 ± 0.42
TATTAAGAAGAAAATTCACACATTTGTACCTCTCTT [CACACA_site4822] | 8.86 ± 0.47
AAAAAAAAAAAACACACACACACATACCCATACATA [CACACA_site5575] | 9.98 ± 0.22

Sequence | gcPBM binding intensity (ln)
AAGTAAAAAAATAGCACACACACAAAAACACCCACA [CACACA_site1291] | 9.92 ± 0.16
AGCAAATACAAACACACACACACATATACATATATA [CACACA_site3497] | 10.1 ± 0.26
CACATACAGACATACACACACATATATATTAATATA [CACACA_site546] | 9.56 ± 0.41
AGAGAGAGAAATACAAGTACATGTGAAACCAATCTA [XGTACX_site2767] | 9.04 ± 0.46
ATATAAGTTTTTTCTCAAAAAGTATAACGAGCATGA [CACACA_negctrl_site1375] | 8.6 ± 0.4
TGTACAAATATGTACACACACACATATATATATATA [CACACA_site584] | 9.88 ± 0.085
ATAATTAACAAATACACACACACACCCAGACAAAAA [CACACA_site4445] | 10.2
AACAGACATACATACACACATACATACAGACATACA [CACACA_site1942] | 9.64 ± 0.45
AATAAATTTAGACACACACACACATATAAATAAATA [CACACA_site6531] | 10.1 ± 0.23
AAATTGTCAAAACACGCACACACATATACATAATAA [CACACA_site1743] | 9.62 ± 0.36
ATATATATATAATTATATAAAATATATCATATGTTA [XGTACX_negctrl_site47] | 8.53 ± 0.42
ACATTCAATAAACGTCGTACACTTTCCTTTTTATGA [XGTACX_site3274] | 8.86 ± 0.52
TATTATTATTTTTTATGTACTAACGACAAAAATATT [XGTACX_site252] | 8.48 ± 0.4
GTAATTATTAATAAAACATGCGTATAAAATTTTCTC [TGCATGCA_site50] | 8.62 ± 0.46
CGCATACACCAACACACACACACATATATATATATA [CACACA_site635] | 9.96 ± 0.48
ATATATATATATGTCTGTACATAAAAAATAATAAAT [XGTACX_site3122] | 8.975 ± 0.064
CATACATACAGACACACACACATATAAATACATACA [CACACA_site6533] | 9.88 ± 0.35
TAGAATAATCCTTACACACACACACCCACGAATAAA [CACACA_site483] | 10.1 ± 0.2
TAAAATTATTAATGAGTGCATTATAAAATCTATATA [GTGCAC_site9493] | 8.38 ± 0.46
CACAGACACGGACACACACACACACCCAGACACATA [CACACA_site4357] | 10.1 ± 0.43
TTAATCATAAAAGTCACACATAATAAGAAAAAGCTT [CACACA_site4616] | 8.78 ± 0.37
ATTTGTTATATATTCTTTTATGTTAATAATTCGAAT [CACACA_negctrl_site378] | 8.7 ± 0.45
ACAAATAAATAAAAAACACACACAAATAAATAAATA [CACACA_site8708] | 9.57 ± 0.38

Sequence | gcPBM binding intensity (ln)
AAAAAATATTGAAGTACACACATTATGAACTTTTTT [CACACA_site1733] | 8.78 ± 0.42
TGCAAGGAACAACACACACACACATAAATGTATATA [CACACA_site8149] | 10.2 ± 0.36
TTCATTTATATAATCACACATTTTATCATCTATGTT [CACACA_site4327] | 8.98 ± 0.47
TTCTTATATTGTACAGTACACACCTTTATAATGTTA [CACACA_site7953] | 9.15 ± 0.49
AAAAATAAAAATTGCACACTAAAAAATTACGCACGA [CACACA_site3418] | 8.94 ± 0.35
AAAAAAAAAAGACACACACACACATAAATATAAATA [CACACA_site6215] | 10.2 ± 0.42
GGTATACGCAAGTATACACACATATATATATATATA [CACACA_site3240] | 10.01 ± 0.042
GAGAGAGAAATAAAAAGTACATACATATATATACAT [XGTACX_site2267] | 8.84 ± 0.58
TAAACAGAAGCACATACACACACTCAAAAAAAAAAA [CACACA_site3051] | 9.53 ± 0.39
ATAAAAGATTTATACATACACACATATTATATTCAC [CACACA_site3714] | 9.02 ± 0.42
GGCATACACAGACACACACACACACCCACATATATA [CACACA_site591] | 10.2 ± 0.28
ATTATGTTTCTTTTTTTTTTTAAAGGATGTCTTTTT [CACACA_negctrl_site974] | 8.62 ± 0.56
CACAAACAAAAACACACACACACACCGACAAAAATG [CACACA_site5362] | 10.24 ± 0.092
AGAAGCATACATCAAGCACACACACCCACACCCACA [CACACA_site8014] | 10 ± 0.37
ACATATATATATAAATATATATATATATAAATATAT [CACACA_negctrl_site895] | 9.03 ± 0.28
ATTATATTAATATATATATATATATATATAATAATA [CACACA_negctrl_site437] | 8.69 ± 0.3
GGAACAAATAATATCACACATATATATATATATATA [CACACA_site5670] | 10.2 ± 0.41
TTGGCATACGGACACACACACACACCCAGACATATA [CACACA_site4492] | 9.84 ± 0.18
TTTATATTTAAATGCATGCACTTTCTATTTTTTTTT [GTGCAC_site9959] | 9.13 ± 0.53
ATACATACATACATACGTACATATGTATATATATAT [XGTACX_site8498] | 9.23 ± 0.14
